# Assay outcomes (PubChem BioAssay)
# Cruzain Triton: cruzain (T. cruzi) inhibition with detergent. P25779. purified cruzain, Z-FR-AMC fluorescence, 0.01% Triton. Potency, µM, for inactives: max response, negative = inhibition, actives largely listed as inhibitors. hit rate 0.43% among 200,000. AID 1478;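 further: plate controls were neutral wells for no effect and buffer without enzyme for full effect; nearly all actives have a fitted effect of over 40% in size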
# Target sequence (P25779 123-467 limits assumed): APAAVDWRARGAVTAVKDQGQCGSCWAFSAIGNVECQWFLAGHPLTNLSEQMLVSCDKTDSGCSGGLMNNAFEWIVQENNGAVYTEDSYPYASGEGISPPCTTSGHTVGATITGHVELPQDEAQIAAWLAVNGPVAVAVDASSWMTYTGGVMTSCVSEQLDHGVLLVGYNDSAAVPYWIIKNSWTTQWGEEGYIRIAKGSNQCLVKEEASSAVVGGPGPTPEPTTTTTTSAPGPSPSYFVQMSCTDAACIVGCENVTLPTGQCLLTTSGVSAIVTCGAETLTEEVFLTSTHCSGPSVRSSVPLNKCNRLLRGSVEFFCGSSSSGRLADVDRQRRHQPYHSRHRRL
#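 In this qHTS format, compounds are incubated with 1.5 nM cruzain for 15 min at room temperature before 2 uM Z-FR-AMC is added. Release of AMC is followed at 360/450 nm, and progress is taken as the 60 s fluorescence difference.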
# Cruzain inh noDet: inhibitors of Trypanosoma cruzi cruzain without detergent | Potency, µM, for inactives: max response, negative = inhibition, hits mostly inhibitors | purified cruzain, Z-FR-AMC fluorescence, no detergent | hit rate 2.3% among 200,000;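 further: plate controls were enzyme without inhibitor for no effect and buffer without enzyme for full effect; nearly all actives have a fitted effect of over 40% in size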
#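 Purified cruzain at 1.5 nM, pre-incubated 15 min with compound at room temperature in 100 mM sodium acetate pH 5.5, 5 mM DTT, 0.00005% Triton X-100. Reaction started with 2 uM Z-FR-AMC; AMC fluorescence increase over 60 s gives rate.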
# * = called active by the depositor; ? = inconclusive; ! = not confirmed by another sample. Only some compounds are listed: those with a hit (about 2.4% of all), similar ones and a draw of the others. The call rests on the fitted dose curve; in most records, active means well fitted curve in the direction sought with a large enough effect; inconclusive means small, poorly fitted or top-dose-only effect, or another doubt; inactive means no such curve, though single readings can be large; an effect the other way counts as inactive or inconclusive. Potency means the concentration at half of the fitted maximal effect.
SMILES,Cruzain Triton,Cruzain inh noDet
Cc1cccc(NC(=O)CSc2nnc(-c3ccco3)c(-c3ccco3)n2)c1C,28µM*,7.9µM*
O=C(Cc1ccccc1)NCC(=O)OCC(=O)c1ccc([N+](=O)[O-])cc1,-14%,-18%
CC(=O)c1ccc(N2CCN(S(=O)(=O)c3ccc4[nH]c5c(c4c3)CCCCC5)CC2)cc1,-6%,10µM*
CCOc1ccc(C(=O)NC(=S)Nc2ccccc2N2CCOCC2)cc1Br,-3%,16µM*
CCOC(=O)N1CCc2c(sc3c2c(=O)n(Cc2ccccc2)c(=O)n3Cc2cccc(Cl)c2)C1,-3%,7.9µM*
COc1cc(NC(C)CCCN)c2ncccc2c1 (stereo not given),1%,-11%
Cc1ccc(C)c2[nH]c(=O)c(CN(Cc3ccc4c(c3)OCO4)Cc3nnnn3Cc3ccco3)cc12,-1%,-7%
CC(OC(=O)c1c2c(nc3ccccc13)/C(=C\c1ccc3c(c1)OCO3)CCC2)C(=O)Nc1ccc(S(N)(=O)=O)cc1 (stereo not given),0%,16µM*
CCN(C(=O)COC(=O)c1ccccc1Nc1cccc(C)c1C)C1CCS(=O)(=O)C1 (stereo not given),-5%,?
O=C1C(Cl)=C(N2CCN(Cc3ccccc3)CC2)C(=O)N1c1ccccc1,-26%,-12%
COc1ccc(C(C(=O)NC2CCCC2)N(C(=O)c2snc(-c3ccc(F)cc3)c2N)c2cccc(F)c2)cc1 (stereo not given),-1%,10µM*
CCC(Oc1ccccc1)C(=O)Nc1ccc(-c2nnc(-c3ccco3)o2)cc1 (stereo not given),-7%,9%
CCCCN(C)CCCNC(=O)c1cc(-c2ccc(Br)s2)nc2ccccc12,-1%,-7%
COc1ccc(N2CCN(C(=O)CSc3nnc4c(C)cc5ccccc5n34)CC2)cc1,-3%,?
NC(=O)c1ccsc1NC(=O)COC(=O)C1CCCN1C(=O)c1cccs1 (stereo not given),-1%,-8%
N#C/C(=C\c1cn(Cc2ccc(F)cc2)c2ccccc12)C(=O)NCc1ccco1,-12%,?
Cc1ccc(NC(=O)CN2CCN(c3ccccc3F)CC2)cc1F,-4%,6%
Cc1ccc2sc3ccc(NC(=O)c4ccccc4Cl)cc3c(=O)c2c1,3%,25µM*
Cc1ccc(NC(=O)C2CCCN2C(=O)NC2CCCCC2)c(C)c1 (stereo not given),0%,14%
CSc1cccc(NC(=O)C2CCN(S(C)(=O)=O)CC2)c1,10%,1%
Oc1ccc(Br)cc1-c1cc(-c2ccccc2F)[nH]n1,0%,20µM*
Cc1oc(-c2ccccc2Cl)nc1CSCC(=O)NC1CC1,4%,-5%
COc1ccc(C(C)=O)cc1CSc1nc2cc(Cl)ccc2o1,-7%,-1%
COc1ccc(CN2C(=O)Cc3c2nc(N)c2c(N)nc(N4CCCCC4)c(C#N)c32)cc1,-9%,6.3µM*
Cc1cccc(Nc2nnc(SCC(=O)NC3CCCc4ccccc43)s2)c1 (stereo not given),-9%,-5%
SMILES,Cruzain Triton,Cruzain inh noDet
CCOC(=O)CSc1nc2ccccc2c(=O)n1Cc1ccco1,-5%,1%
Fc1cnc(N2CCc3ccccc32)nc1N1CCc2ccccc21,7%,3.2µM*
N#Cc1cc2c(=O)n3ccccc3nc2n(CCN2CCOCC2)c1=O,-5%,9%
CCCn1ccc2c(OCC(=O)NCc3ccc(C)cc3)cccc2c1=O,-4%,-11%
COCCOC(=O)c1c(C)n(S(=O)(=O)c2ccc(C)cc2)c2ccc(NS(=O)(=O)c3ccc(C)cc3)cc12,-3%,10µM*
COc1cc(/C=C/C(=O)c2ccc(NS(=O)(=O)c3ccc(C)cc3)cc2)ccc1OC(F)F,-2%,10µM*
Cc1cc([N+](=O)[O-])cc(C)c1OCC(=O)N/N=C/c1ccc(OC(=O)c2ccccc2Br)cc1,-4%,10µM*
CCCOc1ccc(C2C(C(=O)OC)=CN(CCOC)C=C2C(=O)OC)cc1,-24%,?
COc1ccc(S(=O)(=O)c2c(Nc3ccc(F)cc3)sc(C(=O)c3ccc4c(c3)OCO4)c2N)cc1,-2%,?
CCOC(=O)c1ccc(N2C(=O)c3[nH]nc(-c4ccc(OC)cc4)c3C2c2cccc(O)c2)cc1 (stereo not given),-8%,?
S=C(Nc1ccc(OCc2ccccc2)cc1)Nc1cccc(Cl)c1Cl,-5%,?
COc1cc(OC)cc(C(=O)NCC(=O)OCC(=O)c2cc(OC)ccc2OC)c1,-17%,0%
O=[N+]([O-])c1ccccc1N/N=C/c1c[nH]c2ccccc12,-5%,2%
COC(=O)C1(Cc2ccccc2)C=C2C(=C(C(C)C)C(=O)C2C)CN1 (stereo not given),6%,0%
COc1ccc(/C=C/C(=O)Oc2ccc(/C=N/NC(=O)COc3c(C)cccc3C)cc2)cc1,3%,7.9µM*
N/C(=N\OC(=O)Oc1ccccc1)c1cccc([N+](=O)[O-])c1,-7%,4%
CC1(C)Oc2ccc(/C=C/C(=O)N3CCOCC3)c(O)c2C(N2CCOCC2)C1O (stereo not given),-8%,2%
NC(=S)Nc1nc2ccccc2[nH]c1=O,7.9µM*,?
O=C(NCCN1C(=O)S/C(=C\c2cccs2)C1=O)c1ccc(=O)[nH]c1,-17%,-9%
CCOc1ccc(C(=O)/C=C/Nc2ccc(S(=O)(=O)N=C(N)N)cc2)cc1,-5%,-18%
CCC(C)(C(=O)NC1CCCCC1)N(CC1CCCO1)C(=O)c1ccccn1 (stereo not given),1%,3%
CC(=O)N1CCc2cc(CNC(=O)c3ccccc3Br)ccc21,-2%,-11%
O=C(CCN1CCc2ccccc2C(c2ccccc2)C1)c1ccc2c(c1)OCCO2 (stereo not given),28µM*,16µM*
Clc1cccc(Cl)c1/C=N\Nc1nccs1,-2%,?
COc1cc(-c2ccc(N=Nc3ccc4c(S(=O)(=O)O)cc(S(=O)(=O)O)c(N)c4c3O)c(OC)c2)ccc1N=Nc1ccc2c(S(=O)(=O)O)cc(S(=O)(=O)O)c(N)c2c1O,25µM*!,?
SMILES,Cruzain Triton,Cruzain inh noDet
O=C(CCCn1c(=O)c2cccn2c2ccc(F)cc21)NCCc1ccccc1,-1%,-11%
CC(C)(C)c1ccc(Cn2c(Cc3ccccc3)nc3ccccc32)cc1,-9%,0%
CCOC(=O)c1cc(-c2ccccc2)n(-c2cccc(C(=O)Nc3cccc(C)c3)c2)c1C,-1%,?
CC1CC2C(C(O)C[C@]3(C)C2CC[C@]3(O)C(=O)CO)[C@]2(C)C=CC(=O)C=C12 (stereo not given in full),2%,4%
CCCCCCSc1ncc(C#N)c(N)n1,-1%,-9%
Cc1cc(C)c2c(c1)c(C)cc1nnc(SCC(=O)c3cccs3)n12,-1%,-11%
COc1cccc(NC(=O)Cn2cc(C#N)c3ccccc32)c1,-4%,1%
O=C(Nc1ccc(-c2noc(-c3ccccc3F)n2)cc1)c1cccs1,1%,20µM*
Cc1ccc2nc(-c3ccc(N)cc3)sc2c1S(=O)(=O)O,35µM*,20µM*
CCc1c(C)sc(NC(=O)CCc2ccc(OC)cc2)c1C(N)=O,-1%,1%
Cc1ccc(CNC(=O)CN(c2ccc(C(C)C)cc2)S(=O)(=O)c2c(C)n[nH]c2C)cc1,-10%,?
O=[N+]([O-])c1cccc(/C=N/Nc2nnc(-c3ccccc3)c(-c3ccccc3)n2)c1,-5%,7.9µM*
O=Nc1c(O)[nH]c2ccccc12.[Cu].[O-]/N=C1/C(=[OH+])Nc2ccccc21,0%,6%
Cc1ccc(-n2nc(C(=O)NCc3ccc(C)o3)c3c4ccccc4n(C)c3c2=O)cc1,-2%,?
